Assay [1] addresses Oxysterols receptor LXR-alpha (Homo sapiens) (UniProt Q13133). As to the kind of experiment: ATG_LXRa_TRANS: Attagene TRANS-FACTORIAL HepG2 Assay for human Liver X Receptor alpha (LXRa) (AID 2282980; active = hit-call score of the fitted dose curve at least 0.9, where 1 is the maximum). As to conditions: HepG2 Attagene TRANS reporter, LXRa transactivation. In a few lines:
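HepG2 cells transiently transfected with GAL4-UAS reporter units for chimeric NR-Gal4 proteins, exposed to chemicals for 24 h. Reporter mRNA quantified by RT-PCR and capillary electrophoresis; gain of signal fitted relative to DMSO.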

The target in assay [2] is Oxysterols receptor LXR-beta (Homo sapiens) (UniProt P55055). Nature of the assay: ATG_LXRb_TRANS: Attagene TRANS-FACTORIAL HepG2 Assay for human Liver X Receptor beta (LXRb) (AID 2282981; active = hit-call score of the fitted dose curve at least 0.9, where 1 is the maximum). As to conditions: HepG2 Attagene TRANS GAL4-LXRb reporter, mRNA. The method in brief:
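HepG2 cells transiently transfected with GAL4-UAS reporter units for chimeric NR-Gal4 proteins, dosed for 24 h. Reporter transcripts measured by RT-PCR and capillary electrophoresis; gain-of-signal fitting relative to DMSO.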

The target of assay [3] is Hepatocyte nuclear factor 4-alpha (Homo sapiens) (UniProt P41235). As to the kind of experiment: ATG_HNF4a_TRANS: Attagene TRANS-FACTORIAL HepG2 Assay for human Hepatocyte Nuclear Factor 4 alpha (HNF4a) (AID 2282982; active = hit-call score of the fitted dose curve at least 0.9, where 1 is the maximum). As to conditions: HepG2 HNF4a transactivation reporter, mRNA readout. In a few lines:
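HepG2 cells transiently transfected with HNF4a-Gal4 chimera and GAL4-UAS reporter units, dosed for 24 h. Reporter mRNA measured by RT-PCR, fluorescent primer extension and capillary electrophoresis; gain-of-signal fitted relative to DMSO.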

The nature of assay [4]: ATG_M_06_TRANS: Attagene TRANS-FACTORIAL HepG2 Assay for M06 Transcription Factor (Internal Marker) (AID 2282983; active = hit-call score of the fitted dose curve at least 0.9, where 1 is the maximum;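 note: reporter transcript level by RT-PCR then capillary electrophoresis fluorescence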). As to conditions: HepG2 Attagene TRANS M06 internal marker reporter. In a few lines: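 HepG2 cells transiently transfected with GAL4-UAS multiple reporter units, dosed 24 h. Reporter RNA reverse-transcribed, PCR-amplified, 6-FAM-labeled, HpaI-digested and quantified by capillary electrophoresis; this internal-marker signal fitted upward relative to DMSO.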

Assay [5] can be described thus: ATG_M_32_TRANS: Attagene TRANS-FACTORIAL HepG2 Assay for M32 Transcription Factor (Internal Marker) (AID 2282984; active = hit-call score of the fitted dose curve at least 0.9, where 1 is the maximum;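 note: transcript level of a background control reporter unit measured by RT-PCR and capillary electrophoresis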). As to conditions: HepG2 Attagene TRANS M32 internal marker reporter. The method in brief: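 HepG2 cells transiently transfected with GAL4-UAS reporter units, dosed for 24 hours. Reporter mRNA quantified by RT-PCR, 6-FAM labelling, HpaI digestion and capillary electrophoresis; internal-marker signal fitted upward relative to DMSO.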

Assay [6] deals with Nuclear receptor subfamily 4 group A member 2 (Homo sapiens) (UniProt P43354). Nature of the assay: ATG_NURR1_TRANS: Attagene TRANS-FACTORIAL HepG2 Assay for human Nuclear Receptor Related Protein 1 (NURR1) (AID 2282985; active = hit-call score of the fitted dose curve at least 0.9, where 1 is the maximum). As to conditions: HepG2 Attagene TRANS reporter, mRNA readout. The method in brief: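 HepG2 cells transiently transfected with NURR1-Gal4 chimera and GAL4-UAS reporter units; after 24 hr compound exposure, reporter mRNA quantified by RT-PCR and capillary electrophoresis; gain of signal fitted against DMSO.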

For assay [7], the target named is Transcriptional activator Myb (Homo sapiens) (UniProt P10242). As to the kind of experiment: ATG_Myb_CIS: Attagene CIS-FACTORIAL HepG2 Assay for human Myeloblastosis (Myb) Proto-Oncogene Transcription Factor (AID 2282986). As to conditions: HepG2 Attagene CIS-FACTORIAL Myb reporter transcription; actives raise or lower the signal. The method in brief:
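Using HepG2 liver cells bearing transiently transfected cis-promoter reporter constructs, the assay measures induction or loss of reporter mRNA after 24 hours of dosing. Detection used fluorescently labeled RT-PCR products separated by capillary electrophoresis.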

Assay [8] addresses Nuclear respiratory factor 1 (Homo sapiens) (UniProt Q16656). As to the kind of experiment: ATG_NRF1_CIS: Attagene CIS-FACTORIAL HepG2 Assay for human Nuclear Respiratory Factor 1 (NRF1) Orphan Gene (AID 2282987). As to conditions: HepG2 NRF1 cis-element reporter, Attagene multiplex; actives raise or lower the signal. In a few lines:
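Reporter mRNA induction or loss in HepG2 cells after 24 h dosing; cis-regulated reporter constructs report endogenous transcription-factor activity. Quantified by RT-PCR/capillary electrophoresis fluorescence, DMSO-referenced.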

Assay [9] in a line: ATG_NFI_CIS: Attagene CIS-FACTORIAL HepG2 Assay for human Nuclear Factor I (NFI) (AID 2282989). As to conditions: HepG2 cis-regulatory reporter, NFI response element transcription; actives raise or lower the signal. In a few lines: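 Cells: human liver HepG2, transiently transfected with promoter-regulated reporter transcription units. Exposure 24 h. Detection: fluorescent RT-PCR products separated by capillary electrophoresis, normalised to DMSO negative control.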

In assay [10] the target is Myc proto-oncogene protein (Homo sapiens) (UniProt P01106). As to the kind of experiment: ATG_Myc_CIS: Attagene CIS-FACTORIAL HepG2 Assay for human Myelocytomatosis (Myc) Proto-Oncogene Transcription Factor (AID 2282990). As to conditions: HepG2, Attagene cis-reporter transcription factor activity; actives raise or lower the signal. In a few lines: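 Read-out: fluorescent reporter mRNA fragments resolved by capillary electrophoresis after RT-PCR. Human HepG2 liver cells carried transfected cis-element reporter units and were dosed for 24 h. Gain or loss of signal fitted relative to DMSO baseline.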

Assay [11] can be described thus: ATG_NF_kB_CIS: Attagene CIS-FACTORIAL HepG2 Assay for human Nuclear Factor Kappa B (NF-kB) (AID 2282991). As to conditions: HepG2 Attagene cis-factorial NF-kB reporter mRNA; actives raise or lower the signal. The method in brief: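 DMSO served as negative control and baseline for bidirectional curve fitting. Transiently transfected HepG2 cells were dosed for 24 h, then reporter transcripts were measured by RT-PCR with capillary electrophoresis detection.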

Assay [12] is described as follows: ATG_NRF2_ARE_CIS: Attagene CIS-FACTORIAL HepG2 Assay for human Nuclear Factor Erythroid 2 Related Factor 2 (NFR2) response to Antioxidant Response Elements (ARE) (AID 2282992).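 For AC50: reporter mRNA level measured by RT-PCR and capillary electrophoresis fluorescence.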 As to conditions: HepG2 Attagene ARE/NRF2 reporter, transcription factor activity; actives raise or lower the signal. The method in brief:
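HepG2 cells transiently transfected with multiplexed cis-regulated reporter transcription units measure endogenous transcription factor activity. Reporter mRNA at 24 h is quantified by RT-PCR, fluorescent labelling and capillary electrophoresis, with bidirectional fitting relative to DMSO.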

Assay [13] is described as follows: ATG_Oct_MLP_CIS: Attagene CIS-FACTORIAL HepG2 Assay for human Octamer-Binding Transcription Factor (Oct) (AID 2282993). As to conditions: HepG2 Attagene cis-factorial Oct reporter, mRNA; actives raise or lower the signal. In a few lines:
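HepG2, transient MRTU transfection, cis promoter elements; 24 h dosing; RT-PCR/CE fluorescence read-out of reporter mRNA; fit both directions vs DMSO.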

Assay [14] deals with Cellular tumor antigen p53 (Homo sapiens) (UniProt P04637). Nature of the assay: ATG_p53_CIS: Attagene CIS-FACTORIAL HepG2 Assay for human p53 Transcription Factor (AID 2282994). As to conditions: HepG2 p53 cis-element reporter, Attagene mRNA; actives raise or lower the signal. The method in brief:
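HepG2 cells transiently transfected with multiplexed cis-regulated reporter transcription units read endogenous TF activity. After 24 h compound exposure, reporter mRNA was quantified by RT-PCR, fluorescent labelling, HpaI digestion and capillary electrophoresis; bidirectional fits versus DMSO baseline.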

A short description of assay [15]: BSK_3C_TissueFactor: BioMAP Diversity Plus: 3C Assay for Tissue Factor Biomarker Activity (AID 2282997). As to conditions: BioMAP 3C HUVEC, tissue factor biomarker readout; actives raise or lower the signal. In a few lines: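 HUVEC were treated 24 h, then surface tissue factor measured by ELISA and fitted bidirectionally against DMSO. Parallel SRB total-protein staining assessed overt cytotoxicity at the same time point.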

Assay [16] can be described thus: BSK_3C_uPAR: BioMAP Diversity Plus: 3C Assay for Urokinase-type plasminogen activator receptor (uPAR) Biomarker Activity (AID 2282998). As to conditions: BioMAP 3C HUVEC, uPAR biomarker ELISA; actives raise or lower the signal. In a few lines:
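A multiplexed primary-cell system built on human umbilical vein endothelium was used, with chemical present for 24 h before reading. Cell-surface uPAR was detected by ELISA; signal change in either direction counted against DMSO.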
Background: ELISA stands for enzyme-linked immunosorbent assay.

The target of assay [17] is Bile acid receptor (Homo sapiens) (UniProt Q96RI1). Nature of the assay: ATG_FXR_TRANS: Attagene TRANS-FACTORIAL HepG2 Assay for Farnesoid X Receptor (FXR) (AID 2282979; active = hit-call score of the fitted dose curve at least 0.9, where 1 is the maximum;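 note: hits raise reporter mRNA above DMSO so AC50 marks FXR activation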). As to conditions: HepG2 Attagene TRANS FXR-GAL4 reporter transcription. The method in brief: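 HepG2 cells were transiently transfected with GAL4-UAS reporters driven by chimeric NR-Gal4 proteins and dosed for 24 h. Reporter mRNA was quantified by RT-PCR, fluorescent labelling, HpaI digestion and capillary electrophoresis, with gain of signal scored versus DMSO.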

In assay [18] the target is Glucocorticoid receptor (Homo sapiens) (UniProt P04150). As to the kind of experiment: ATG_GR_TRANS: Attagene TRANS-FACTORIAL HepG2 Assay for human Glucocorticoid Receptor (GR) (AID 2282978; active = hit-call score of the fitted dose curve at least 0.9, where 1 is the maximum;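 note: activators score as hits since higher reporter transcript over DMSO is fitted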). As to conditions: HepG2 Attagene TRANS GR reporter, mRNA transcription. In a few lines: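 Transiently transfected HepG2 cells express chimeric NR-GAL4 proteins acting on GAL4-UAS reporter units. Compounds are applied for 24 h. mRNA induction over DMSO is measured by capillary electrophoresis.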

Inconclusive results are not listed. Active and inactive are the calls of the source. Rule for the calls, unless noted: active = hit-call score of the fitted dose curve at least 0.9, where 1 is the maximum; inactive = score below 0.9.

Nuclear receptor subfamily 4 group A member 2 (Homo sapiens), sequence (P43354 whole entry, looked up, the tested form may be a part): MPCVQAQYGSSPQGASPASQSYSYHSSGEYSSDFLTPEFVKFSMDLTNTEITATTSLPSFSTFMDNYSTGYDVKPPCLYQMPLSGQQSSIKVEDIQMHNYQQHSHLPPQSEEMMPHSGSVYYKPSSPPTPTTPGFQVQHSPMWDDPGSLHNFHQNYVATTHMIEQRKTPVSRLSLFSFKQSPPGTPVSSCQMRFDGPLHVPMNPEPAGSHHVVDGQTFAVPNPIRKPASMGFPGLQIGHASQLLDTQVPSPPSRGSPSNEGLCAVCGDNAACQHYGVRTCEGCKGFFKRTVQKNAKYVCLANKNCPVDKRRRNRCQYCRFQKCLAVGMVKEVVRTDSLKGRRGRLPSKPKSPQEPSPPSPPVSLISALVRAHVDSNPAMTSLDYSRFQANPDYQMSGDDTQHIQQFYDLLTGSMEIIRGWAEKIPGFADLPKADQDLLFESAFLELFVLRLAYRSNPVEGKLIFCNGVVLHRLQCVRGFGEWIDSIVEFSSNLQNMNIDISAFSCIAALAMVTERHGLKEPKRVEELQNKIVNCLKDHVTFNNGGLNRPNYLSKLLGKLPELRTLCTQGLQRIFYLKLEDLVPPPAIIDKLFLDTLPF
Transcriptional activator Myb (Homo sapiens), sequence (P10242 whole entry, looked up): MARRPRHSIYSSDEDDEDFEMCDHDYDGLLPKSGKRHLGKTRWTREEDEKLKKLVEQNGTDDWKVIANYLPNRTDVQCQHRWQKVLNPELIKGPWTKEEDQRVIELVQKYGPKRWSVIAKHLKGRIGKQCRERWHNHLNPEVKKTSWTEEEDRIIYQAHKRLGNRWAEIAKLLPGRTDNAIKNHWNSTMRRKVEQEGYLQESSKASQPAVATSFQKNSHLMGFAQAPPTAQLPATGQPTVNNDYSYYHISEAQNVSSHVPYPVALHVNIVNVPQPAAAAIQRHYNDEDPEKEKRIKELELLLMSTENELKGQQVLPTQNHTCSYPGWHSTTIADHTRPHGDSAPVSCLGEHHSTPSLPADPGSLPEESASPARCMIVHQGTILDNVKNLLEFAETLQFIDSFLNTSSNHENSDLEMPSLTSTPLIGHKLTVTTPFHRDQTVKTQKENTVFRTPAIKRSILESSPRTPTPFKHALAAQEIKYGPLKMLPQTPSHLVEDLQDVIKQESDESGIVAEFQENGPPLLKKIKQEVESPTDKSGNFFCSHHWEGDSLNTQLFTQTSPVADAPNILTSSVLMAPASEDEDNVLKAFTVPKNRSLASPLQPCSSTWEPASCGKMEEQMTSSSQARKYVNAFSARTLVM
Oxysterols receptor LXR-alpha (Homo sapiens), sequence (Q13133 whole entry, looked up, the tested form may be a part): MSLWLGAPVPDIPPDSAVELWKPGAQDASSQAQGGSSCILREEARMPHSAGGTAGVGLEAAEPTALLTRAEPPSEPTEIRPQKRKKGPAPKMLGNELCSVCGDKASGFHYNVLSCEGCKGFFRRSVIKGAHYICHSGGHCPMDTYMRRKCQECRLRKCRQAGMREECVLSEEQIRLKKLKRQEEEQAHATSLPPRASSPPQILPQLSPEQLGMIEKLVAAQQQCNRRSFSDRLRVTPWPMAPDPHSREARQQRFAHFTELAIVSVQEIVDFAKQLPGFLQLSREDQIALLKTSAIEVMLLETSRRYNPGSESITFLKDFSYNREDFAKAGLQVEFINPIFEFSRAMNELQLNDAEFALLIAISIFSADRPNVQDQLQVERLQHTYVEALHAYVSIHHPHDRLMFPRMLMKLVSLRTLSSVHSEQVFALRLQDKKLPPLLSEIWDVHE
Oxysterols receptor LXR-beta (Homo sapiens), sequence (P55055 whole entry, looked up, the tested form may be a part): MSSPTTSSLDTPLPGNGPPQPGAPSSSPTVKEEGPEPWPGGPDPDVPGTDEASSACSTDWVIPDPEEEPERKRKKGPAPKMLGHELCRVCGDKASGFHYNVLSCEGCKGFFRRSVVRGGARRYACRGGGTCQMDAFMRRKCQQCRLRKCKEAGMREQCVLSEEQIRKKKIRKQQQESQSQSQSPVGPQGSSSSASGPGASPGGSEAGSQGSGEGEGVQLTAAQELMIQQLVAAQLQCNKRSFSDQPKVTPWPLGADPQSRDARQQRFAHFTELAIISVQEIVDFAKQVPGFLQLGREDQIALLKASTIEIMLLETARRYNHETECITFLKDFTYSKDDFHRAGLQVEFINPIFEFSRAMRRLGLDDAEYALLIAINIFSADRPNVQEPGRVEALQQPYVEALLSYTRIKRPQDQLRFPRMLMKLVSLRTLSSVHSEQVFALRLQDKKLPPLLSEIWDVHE
Hepatocyte nuclear factor 4-alpha (Homo sapiens), sequence (P41235 whole entry, looked up, the tested form may be a part): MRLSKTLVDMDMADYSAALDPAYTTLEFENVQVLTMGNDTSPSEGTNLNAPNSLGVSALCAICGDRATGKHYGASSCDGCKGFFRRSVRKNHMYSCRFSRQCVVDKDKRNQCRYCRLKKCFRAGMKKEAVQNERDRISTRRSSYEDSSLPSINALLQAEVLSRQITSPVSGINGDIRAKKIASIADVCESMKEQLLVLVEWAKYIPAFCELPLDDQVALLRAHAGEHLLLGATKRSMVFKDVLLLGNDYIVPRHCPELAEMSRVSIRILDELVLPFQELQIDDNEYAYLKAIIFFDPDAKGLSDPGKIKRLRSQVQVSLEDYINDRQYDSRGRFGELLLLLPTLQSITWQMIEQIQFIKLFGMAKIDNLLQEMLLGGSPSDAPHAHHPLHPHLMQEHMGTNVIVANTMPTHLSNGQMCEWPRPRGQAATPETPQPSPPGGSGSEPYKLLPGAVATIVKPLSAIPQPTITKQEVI
Myc proto-oncogene protein (Homo sapiens), sequence (P01106 whole entry, looked up, the tested form may be a part): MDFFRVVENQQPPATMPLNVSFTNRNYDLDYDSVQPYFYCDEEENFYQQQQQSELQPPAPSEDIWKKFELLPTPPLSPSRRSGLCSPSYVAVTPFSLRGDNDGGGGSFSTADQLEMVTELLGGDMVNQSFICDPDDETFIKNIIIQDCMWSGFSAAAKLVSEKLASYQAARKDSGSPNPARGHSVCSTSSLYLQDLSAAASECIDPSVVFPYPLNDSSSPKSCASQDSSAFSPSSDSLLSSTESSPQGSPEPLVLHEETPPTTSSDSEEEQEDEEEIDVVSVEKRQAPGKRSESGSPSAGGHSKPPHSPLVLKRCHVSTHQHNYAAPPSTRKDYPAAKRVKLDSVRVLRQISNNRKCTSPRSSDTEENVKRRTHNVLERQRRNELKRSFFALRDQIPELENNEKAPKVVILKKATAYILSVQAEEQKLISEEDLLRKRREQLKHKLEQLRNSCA
Cellular tumor antigen p53 (Homo sapiens), sequence (P04637 whole entry, looked up): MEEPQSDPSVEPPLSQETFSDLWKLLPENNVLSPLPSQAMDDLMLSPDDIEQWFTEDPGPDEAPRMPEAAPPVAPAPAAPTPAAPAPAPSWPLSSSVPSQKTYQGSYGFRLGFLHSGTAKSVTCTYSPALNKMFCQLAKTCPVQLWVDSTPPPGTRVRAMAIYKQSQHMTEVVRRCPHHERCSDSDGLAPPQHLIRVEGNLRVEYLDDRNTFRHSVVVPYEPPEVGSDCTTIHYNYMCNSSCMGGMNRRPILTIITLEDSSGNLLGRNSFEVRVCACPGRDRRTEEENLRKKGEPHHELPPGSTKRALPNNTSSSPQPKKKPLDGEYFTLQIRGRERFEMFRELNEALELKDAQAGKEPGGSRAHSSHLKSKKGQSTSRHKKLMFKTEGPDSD
Nuclear respiratory factor 1 (Homo sapiens), sequence (Q16656 whole entry, looked up): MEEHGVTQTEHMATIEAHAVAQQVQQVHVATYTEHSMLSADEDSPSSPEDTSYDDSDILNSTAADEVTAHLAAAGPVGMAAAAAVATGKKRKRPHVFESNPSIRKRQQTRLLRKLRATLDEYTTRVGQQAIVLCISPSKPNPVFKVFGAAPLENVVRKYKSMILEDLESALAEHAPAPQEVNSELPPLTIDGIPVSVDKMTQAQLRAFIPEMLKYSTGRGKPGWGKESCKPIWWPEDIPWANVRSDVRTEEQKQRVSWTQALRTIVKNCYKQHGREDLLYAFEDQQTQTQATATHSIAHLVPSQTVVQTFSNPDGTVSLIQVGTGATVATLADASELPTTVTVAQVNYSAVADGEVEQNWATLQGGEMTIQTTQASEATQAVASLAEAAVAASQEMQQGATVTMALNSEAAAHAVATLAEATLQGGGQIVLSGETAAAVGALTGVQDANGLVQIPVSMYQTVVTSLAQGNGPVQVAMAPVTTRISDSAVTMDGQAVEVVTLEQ
Bile acid receptor (Homo sapiens), sequence (Q96RI1 whole entry, looked up, the tested form may be a part): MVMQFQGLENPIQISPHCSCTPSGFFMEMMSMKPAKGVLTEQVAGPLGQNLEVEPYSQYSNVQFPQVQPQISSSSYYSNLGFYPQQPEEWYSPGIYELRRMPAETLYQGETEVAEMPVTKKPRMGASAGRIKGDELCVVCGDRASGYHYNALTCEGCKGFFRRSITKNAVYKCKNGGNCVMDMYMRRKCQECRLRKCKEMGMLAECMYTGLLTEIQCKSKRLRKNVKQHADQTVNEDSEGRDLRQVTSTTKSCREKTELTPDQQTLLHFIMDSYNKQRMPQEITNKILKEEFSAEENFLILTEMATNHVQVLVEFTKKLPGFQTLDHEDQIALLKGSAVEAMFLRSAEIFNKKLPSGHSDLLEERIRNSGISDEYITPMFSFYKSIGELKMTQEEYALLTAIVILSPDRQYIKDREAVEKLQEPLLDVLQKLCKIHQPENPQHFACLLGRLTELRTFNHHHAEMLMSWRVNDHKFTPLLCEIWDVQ

`CNC(=O)N(C)c1nnc(C(C)(C)C)s1`: the molecule was classed as inactive in assay [1], in assay [2], in [3], in assay [4], in assay [5] and in assay [6]. The molecule was classed as inactive in assay [7], in [8], in assay [9], in assay [10], in assay [11] and in assay [13]. The outcome in assay [14], in assay [15] and in [16] was inactive. The AC50 (commonly the midpoint of the concentration-response curve, whichever way the signal moves) in assay [12] is 60.1 µM (active).

`O=C1C2CC=CCC2C(=O)N1SC(Cl)(Cl)Cl` (configuration not stated): the call in [1], in [2], in assay [3], in assay [5], in [7] and in [8] was inactive. Besides, the result in assay [9], in assay [11], in assay [12], in assay [13], in [14] and in assay [15] was inactive. Also, in assay [16], the outcome was inactive.

As for `Clc1cccc(C(Cl)(Cl)Cl)n1`, the call in assay [17], in assay [1], in assay [2], in assay [4], in [5] and in [7] was inactive. Further, the molecule was classed as inactive in assay [8], in assay [9], in assay [10], in assay [12], in assay [13] and in assay [14]. Moreover, the result in assay [15] and in [16] was inactive.

On to `CN/C(=N\[N+](=O)[O-])NCc1cnc(Cl)s1`, for which the result in assay [1], in assay [2], in assay [4], in assay [5], in assay [7] and in assay [8] was inactive. The molecule was called inactive in [9], in assay [10], in assay [12], in assay [13], in [14] and in assay [15]. Also, the result in assay [16] was inactive.

For the molecule `COCC(=O)N(c1c(C)cccc1C)C(C)C(=O)OC` (configuration not stated), the result in [17], in [2], in assay [5], in assay [7], in [8] and in assay [9] was inactive. In addition, the call in assay [13], in [14], in assay [15] and in [16] was inactive. Moreover, in [12], the AC50 was 50 µM (active).

Regarding `Nc1c(Cl)c(F)nc(OCC(=O)O)c1Cl`, the call in assay [18], in [2], in [4], in assay [6], in assay [7] and in [8] was inactive. Moreover, the result in [9], in assay [10], in assay [11], in assay [12], in assay [13] and in assay [14] was inactive. Besides, the result in assay [15] and in [16] was inactive.

For the molecule `CCNP(=S)(OC)O/C(C)=C/C(=O)OC(C)C` (configuration not stated), the outcome in [1], in assay [2], in [3], in [4], in assay [6] and in assay [7] was inactive. Besides, the molecule was called inactive in assay [8], in [9], in assay [11], in [13], in [14] and in assay [15]. Further, the outcome in assay [16] was inactive. Also, the AC50 in assay [12] is 7.44 µM (active).

In the case of `CCN(CC)c1nc(C)cc(OP(=S)(OC)OC)n1`, the result in assay [2], in assay [3], in assay [5], in assay [7], in assay [8] and in assay [9] was inactive. In addition, the outcome in [11], in assay [12], in assay [14], in assay [15] and in assay [16] was inactive. Moreover, the figures for the AC50 in assay [6] and in assay [13] were 62.9 µM (active) and 8.94 µM (active), respectively.

Take `CCSC(=O)N1CCCCCC1`: the result in [1], in [2], in assay [5], in [6], in assay [7] and in assay [8] was inactive. Also, the outcome in assay [9], in assay [10], in [11], in assay [12], in assay [13] and in [14] was inactive. For the same molecule, the result in [15] and in [16] was inactive.

For the origin of these results see PubChem BioAssay (EPA / NIEHS).
